The list is not random: actives were taken first. Their share in the collection is about 2.7%.
PP5 inh = PP5 (human) phosphatase inhibition; P53041; purified PP5c, OMFP substrate fluorescence; inhibition, % at 6.7 µM; actives 0.18% (n = 320,000); AID 1987;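 active = inhibition above the campaign's mean inhibition across all tested compounds plus 3 SD, cut at about 9.5% in these data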
Target sequence (P53041 whole entry, looked up): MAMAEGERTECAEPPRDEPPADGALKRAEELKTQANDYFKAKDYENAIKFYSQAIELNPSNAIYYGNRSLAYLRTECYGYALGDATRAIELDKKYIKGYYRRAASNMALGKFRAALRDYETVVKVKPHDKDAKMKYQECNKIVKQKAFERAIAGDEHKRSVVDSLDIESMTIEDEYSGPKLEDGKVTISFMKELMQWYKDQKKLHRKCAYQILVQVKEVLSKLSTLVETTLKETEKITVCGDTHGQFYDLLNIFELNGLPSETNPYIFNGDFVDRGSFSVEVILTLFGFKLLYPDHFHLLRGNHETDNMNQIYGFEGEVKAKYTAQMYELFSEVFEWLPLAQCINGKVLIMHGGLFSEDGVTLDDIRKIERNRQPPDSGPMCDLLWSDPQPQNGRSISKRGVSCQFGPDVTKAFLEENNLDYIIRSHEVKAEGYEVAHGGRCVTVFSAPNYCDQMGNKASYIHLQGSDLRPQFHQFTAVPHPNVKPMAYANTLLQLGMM
DNA FID counter = displaces DNA intercalator in HCV helicase counter-screen; AID 1845; inhibition, % at 7.9 µM; DNA fluorescent intercalator displacement, fluorescence; actives 0.17% (n = 290,000); in the data active = inhibition above about 37%;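 note: higher means more ethidium bromide displaced from hairpin DNA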
TMEM16A act = activates or potentiates the mouse TMEM16A chloride channel; HEK293 TMEM16A/YFP-H148Q/I152L, iodide quench fluorescence; active compounds read low; Q8BHY3; actives 0.3% (n = 340,000); B-score at 10 µM;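 active = fluorescence-ratio B-score plate-corrected deviation score at least 3 library SD below zero, with starting fluorescence score within 5 deviations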;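 note: channel opened by trigger with iodide after compound preincubation; score built on the fluorescence ratio of max minus min over baseline; more negative score means more quench and so TMEM16A activation or potentiation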
PP1 counter = counter-screen for PP5 inhibitors: inhibitors of human PP1-alpha; AID 2235; purified PP1alpha, OMFP fluorescence; P62136; actives 0.9% (n = 320,000); inhibition, % at 6.7 µM;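 active = inhibition above the mean inhibition of all tested compounds plus 3 SD, computed separately for each screening campaign, cut at about 15% in these data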
ANO1 block = mouse TMEM16A channel inhibition, primary screen. actives 1.2% (n = 310,000). Q8BHY3. HEK293 TMEM16A/YFP iodide influx fluorescence, ionomycin. normalized B-score (activity score, 25-100; higher = stronger inhibition) at 10 µM;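 active = ratio plate-corrected score three or more library SD toward inhibition, starting fluorescence score within five deviations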;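 note: score derived from kinetic fluorescence span divided by baseline fluorescence per well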
PREPL inhibitor = inhibitors of human prolyl oligopeptidase-like enzyme PREPL; recombinant PREPL, fluorescence polarization activity-based probe; actives 0.68% (n = 320,000); inhibition, % at 5.96 µM; AID 2751; in the data active = inhibition above about 43%
PP1 inh confirm = confirmation of human PP1 phosphatase inhibitors; shares compounds with PP1 counter; purified PP1alpha, OMFP substrate fluorescence; inhibition, % at 6.7 µM; actives 52% (n = 1,900); AID 2358;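 active = mean PP1 inhibition above a set limit taken from the earlier primary screen, cut at about 15% in these data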
PP5 inh counter = inhibits human PP5 phosphatase in PP1 counter-screen; shares compounds with PP1 counter; purified PP5c, OMFP fluorescence; inhibition, % at 6.7 µM; actives 4% (n = 1,900); AID 2360;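 active = mean PP5 inhibition over triplicate wells above about 9.5% taken from the earlier PP1 screen, limit read from the data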
Each line names hits and unclear results; the compound was inactive in the other large screens (follow-up assays come after a bar, where shown).

Cc1cccc2c1N(CCOc1ccccc1Cl)C(=O)C2=O	PP1 counter 18.1 | PP1 inh confirm inactive | PP5 inh counter inactive
O=C(Nc1ccc(NC(=O)c2sc3ccccc3c2Cl)cc1Cl)c1ccco1	PP1 counter 19.9 | PP1 inh confirm 28.3 | PP5 inh counter inactive
Cc1ccc(S(=O)(=O)N2CCN(c3nc(CN4CCCC4)nc4sc(C)c(C)c34)CC2)cc1	PP1 counter 19 (no result: DNA FID counter, ANO1 block) | PP1 inh confirm inactive | PP5 inh counter inactive
N#CC1(NC(=O)COC(=O)c2cc(O)c3ccccc3c2O)CCCCC1	none (no result: DNA FID counter)
O=C(NC(=O)c1ccccc1O)c1ccc2c(c1)CCO2	none
COc1ccc(C(=O)c2sc(Nc3ccccc3)c(C(=O)Nc3ccc(OC)c(OC)c3)c2N)cc1	none
Cc1cc2nc(-c3ccc(SCC(=O)Nc4ccc(S(=O)(=O)N5CCCC5)cc4)nc3)[nH]c2cc1C	PP1 counter 34.9 | PP1 inh confirm 34.2 | PP5 inh counter inactive
CCCCCCCCC[n+]1cccc2c3ccccc3ccc21	PP1 counter 19, ANO1 block 100 | PP1 inh confirm inactive | PP5 inh counter inactive
ClC(Cl)(Cl)c1nc(N/N=C/c2ccncc2)c2ccccc2n1	PP1 counter 22 | PP1 inh confirm 18 | PP5 inh counter inactive
COc1ccc(C2C(C(C)=O)=C(O)C(=O)N2c2ccc(O)cc2)cc1 (stereo not drawn)	none
COc1ccc(CNC(=O)[C@@H](NC(=O)C2CCN(C(=O)[C@@H]3CCCN3C(=O)OC(C)(C)C)CC2)C(C)C)cc1	none
Cc1ccc(OCCN2C(=O)C(=O)c3cc(C)ccc32)cc1	PP1 counter 18.4 | PP1 inh confirm inactive | PP5 inh counter inactive
Cn1cnnc1SCC(=O)Nc1ccc(OCc2ccccc2)cc1	PP1 counter 24.3 | PP1 inh confirm inactive | PP5 inh counter inactive
O=C(O)c1ccc(N/N=C/c2ccc(OC(=O)c3cccc(Cl)c3)cc2)cc1	PP1 counter 52 | PP1 inh confirm inactive | PP5 inh counter inactive
CCC1(c2ccccc2)NC(=O)N(CC(=O)Nc2cc(S(=O)(=O)N3CCCCC3)ccc2OC(C)C)C1=O (stereo not drawn)	PP1 counter 18.3 (no result: DNA FID counter) | PP1 inh confirm inactive | PP5 inh counter inactive
Cn1nnnc1SCC(=O)Nc1ncc(C(F)(F)F)cc1Cl	none (no result: PP5 inh, DNA FID counter, PP1 counter, ANO1 block)
CCCSc1nnc(N2C(=O)C(O)=C(C(=O)c3ccco3)C2c2ccccc2F)s1 (stereo not drawn)	TMEM16A act -4.77, PP1 counter 22.2 | PP1 inh confirm inactive | PP5 inh counter inactive
C/C(=N\NC(=O)c1nnn(-c2nonc2N)c1CN(C)c1ccccc1)c1ccccn1	PP1 counter 19 | PP1 inh confirm 30 | PP5 inh counter inactive
CC1CCCCC12NC(=O)N(CC(=O)OCC(=O)c1ccc(OC(F)F)cc1OC(F)F)C2=O (stereo not drawn)	none
O=[N+]([O-])c1c(O)c(Cl)cc(Cl)c1Cl (tested in a mixture with another compound)	none (no result: PP5 inh, DNA FID counter, PP1 counter, ANO1 block, PREPL inhibitor)
Cc1cccc(NC(=O)CN2C(=O)N/C(=C/c3ccc(C)s3)C2=O)c1	PP1 counter 20.6 | PP1 inh confirm inactive | PP5 inh counter inactive
Nc1ccc(Sc2ccccc2)nc1	none (no result: DNA FID counter)
Cc1ccc(-c2cc(C(=O)Nc3ccc(S(=O)(=O)N4CC(C)OC(C)C4)cc3)[nH]n2)c(O)c1 (stereo not drawn)	PP1 counter 19 | PP1 inh confirm 16 | PP5 inh counter inactive
COc1ccc(NC(=O)NNC(=O)c2ccc(-c3ccccc3)cc2)cc1	PP1 counter 28 | PP1 inh confirm 22 | PP5 inh counter inactive
CN(C)C(=N)c1n[nH]nc1SCc1ccc(Cl)c(Cl)c1	PP1 counter 24.8 | PP1 inh confirm inactive | PP5 inh counter inactive
O=C1CCc2cc(S(=O)(=O)NCc3ccc(F)cc3)cc3c2N1CCC3	none (no result: DNA FID counter)
COc1ccc(Cl)cc1NC(=O)c1cccc([N+](=O)[O-])c1O	none (no result: PP5 inh, DNA FID counter, PP1 counter, ANO1 block, PREPL inhibitor)
CCC1=NN=C(c2ccc(F)cc2)C(c2c[nH]c3ccccc23)N1O (stereo not drawn)	PP1 counter 21.7 | PP1 inh confirm inactive | PP5 inh counter inactive
NNc1ccc2c(C(F)(F)F)cc(C(F)(F)F)nc2n1	none
COc1ccc(N=C2C(=O)Nc3ccc(C)c(Br)c32)cc1	none
CC1CCCN(S(=O)(=O)c2ccc(C(=O)Nc3nnc(-c4ccccn4)o3)cc2)C1 (stereo not drawn)	PP1 counter 18.2 | PP1 inh confirm 15.2 | PP5 inh counter inactive
O=C(N/N=C/c1cccc(F)c1)c1cc(-c2ccco2)nc2ccccc12	PP1 counter 31 | PP1 inh confirm inactive | PP5 inh counter inactive
NC1=NC[C@H](CC2CCCCC2)N1CCc1cc(C(F)(F)F)cc(C(F)(F)F)c1	PP1 counter 18 (no result: DNA FID counter) | PP1 inh confirm inactive | PP5 inh counter inactive
CNC(=O)CS(=O)(=O)CC(=O)Nc1cc(OC(C)C)c(Cl)cc1Cl	none
CCOC(=O)N1CCC(c2cc(=O)n3[nH]c(-c4ccccc4)cc3n2)CC1	none
Cc1[nH]n(-c2ccc([N+](=O)[O-])cc2)c(=O)c1C=NCC1CCCO1 (stereo not drawn)	none
CCOC(=O)N1CCC(c2cc(=O)n3[nH]c(C)c(-c4ccc(F)cc4)c3n2)CC1	PP1 counter 19.5 | PP1 inh confirm inactive | PP5 inh counter inactive
NC(N)=N/N=C/c1ccc(OCc2ccc(Cl)cc2)cc1	PP1 counter 21.2 | PP1 inh confirm inactive | PP5 inh counter inactive
O=C(CSc1cn(CCNC(=O)c2ccc3ccccc3c2)c2ccccc12)NCc1ccco1	PP1 counter 18 | PP1 inh confirm inactive | PP5 inh counter inactive
CCOC(=O)c1sc(N2C(=O)C(O)=C(C(=O)c3ccco3)C2c2cccc([N+](=O)[O-])c2)nc1C (stereo not drawn)	PP1 counter 39 | PP1 inh confirm 45 | PP5 inh counter inactive
CN(C(=O)Cn1cc(C(F)(F)F)ccc1=O)c1c(N)n(Cc2ccccc2)c(=O)[nH]c1=O	none
Cc1ccc(NC(=S)NC(=O)C2CCCCC2)c(Br)c1	none (no result: PP5 inh, DNA FID counter, PP1 counter, ANO1 block)
CC(=O)Nc1ccc(S(=O)(=O)N(C)CC(=O)Nc2ccccc2N2CCOCC2)cc1	none
COC(=O)C1=C(CSc2nc3c(cc2C#N)CN(C)CC3)OC(N)=C(C#N)C1c1ccccc1F (stereo not drawn)	PP1 counter 18 | PP1 inh confirm inactive | PP5 inh counter inactive
CC(=O)Oc1ccc(-c2cccc(C(=O)NCCO)c2)cc1	none
Cc1ccc(-n2c(=O)cc(NCc3cccnc3)[nH]c2=O)cc1	PP1 counter 24.6 | PP1 inh confirm inactive | PP5 inh counter inactive

Compound activity from PubChem.
